Source: PubChem (National Center for Advancing Translational Sciences (NCATS))
A selection: hits, their analogues and other compounds. The true share with any hit is near 21%.
Cycloheximide cs – Cycloheximide Counterscreen for Small Molecule Inhibitors of Shiga Toxin; 300,000 tested, 12% active; max response, %; cell reporter, cycloheximide protein synthesis inhibition counterscreen; in the data active means max response mostly above about 13%, no sharp cut-off; inactive means mostly below about 14%; further: read at 38.3 µM for the half of the compounds with a filed dose
Pf growth 96h – Primary qHTS for delayed death inhibitors of the malarial parasite plastid, 96 hour incubation. P. falciparum luciferase reporter growth, 96 h. Potency, µM (highest dose often 28.7 µM), hits mostly inhibitors. 320,000 tested, 6.9% active. AID 504834, 2011
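Erythrocytes infected with luciferase-expressing P. falciparum were dispensed at 2% hematocrit and 0.05% parasitemia (final), then incubated with compounds 96 hours at 37 C in 5% CO2. Luminescence after detection reagent addition reported growth.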
Shiga inhibitor – A qHTS for Small Molecule Inhibitors of Shiga Toxin; Vero cells, Shiga toxin protein synthesis inhibition reporter; inhibition, % at 38.7 µM; 290,000 tested, 9.2% active; AID 2315, 2010; in the data active means inhibition mostly above about 28%, no sharp cut-off; inactive means mostly below about 43%
Pf growth 48h – Primary qHTS for delayed death inhibitors of the malarial parasite plastid, 48 hour incubation; P. falciparum luciferase growth in erythrocytes, 48 h; 310,000 tested, 5.9% active; Potency, µM (top dose mostly 28.7 µM), most hits filed as inhibitors; AID 504832, 2011
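Here the parasites carry a stable luciferase gene and grow inside erythrocytes in Albumax-based RPMI medium with compound for one erythrocytic cycle. Activity is scored as loss of luminescent signal.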
NS1 inh – qHTS Assay for Inhibitors of Influenza NS1 Protein Function. 270,000 tested, 0.4% active. Potency, µM (doses to about 46.1 µM); calls by dose curve; further: actives are rising curves; nearly all actives have a fitted effect of over 50% in size
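In this qHTS, NS1 from influenza A is expressed in budding yeast, where it slows growth. Cells are switched from glucose to 2% galactose medium (pH 6.0, -URA), treated with compound, and growth recovery is read at OD600.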
Hits are given with their value; – = inactive; ? = inconclusive; · = no result shown; [ ] = dose if it differs, or a comment. Unless noted, the call rests on the fitted dose curve; in most records, active means well fitted inhibition curve with a large enough effect; inconclusive means small, poorly fitted or top-dose-only effect, or another doubt; inactive means no such curve, though single readings can be large or run the other way.

SMILES	Cycloheximide cs	Pf growth 96h	Shiga inhibitor	Pf growth 48h	NS1 inh
CC(=O)c1ccc(Oc2cc(-c3ccccc3)nc(-c3ccccc3)n2)cc1	–	?	–	?	–
Cc1sc2ncnc(SCC(=O)NCC3CCCO3)c2c1C (stereo not drawn)	·	–	·	–	·
c1ccc2c(c1)CCN(C1=Nc3cccc4cccc1c34)C2	35	?	49	?	·
CN(C)CCC(C#N)(c1ccccc1)c1ccccc1	·	·	·	·	–
CC(=O)Nc1nc2c(C)cc(NC(=O)C3CCCCC3)cc2s1	32	–	74	–	–
CCN(CC)S(=O)(=O)c1ccc(NC(=O)c2ccc(Cl)nc2)cc1	–	4.7µM	–	?	–
CC1(C)Cc2ccccc2-c2nnc(-c3ccccc3)n21	–	·	–	–	–
CN(C)c1ccc(-c2ccc(C3C4C=CCCC4(C)C(=O)N3Cc3ccccc3)c(F)c2)cc1 (stereo not drawn)	–	·	–	·	·
CC(C)c1ccc(OCc2ccc(C(=O)N3CCN(c4ccccn4)CC3)cc2)cc1	30	–	–	?	–
O=C(NCc1ccccc1)c1ccc(OC2CSC2)cc1	12	–	–	–	–
CC(=O)Nc1ccc(S(=O)(=O)Nc2nc3ccccc3nc2N2CCc3ccccc3C2)cc1	47	–	103	–	?
O=C(COC(=O)c1cnccn1)NCCc1ccccc1	–	–	–	?	–
CCOC(=O)c1[nH]c2ccccc2c1NC(C)=O	–	–	–	–	–
Cc1oc2c(CN3CCCC(C)C3)c(O)ccc2c(=O)c1-c1ccccc1 (stereo not drawn)	–	8.3µM	–	6.6µM	–
CC(C)n1c(C(=O)OCC(=O)NCc2ccc3c(c2)OCO3)cc2sccc21	–	–	–	–	–
O=C(c1cccc(Br)c1)N1CCCc2ccccc21	–	?	–	–	–
O=C(Nc1ccccc1)c1ccc(S(=O)(=O)Nc2cccc(O)c2)cc1	–	–	–	–	–
Cc1ccc(N2CC(C(=O)NC3CC3)CC2=O)cc1Cl (stereo not drawn)	–	–	–	–	–
CSc1nnc(NC(=O)C23CC4CC(CC(C4)C2)C3)s1	36	–	–	–	–
Cc1cccc(NC(=O)CCC(=O)N2CCOCC2)n1	·	–	·	–	·
Cc1ccc2nc(N/C(N)=N/S(=O)(=O)c3ccc([N+](=O)[O-])cc3)nc(C)c2c1	–	–	–	–	–
CCC(C)NC(=O)CNC(=O)c1nn(-c2ccc(OC)c(Cl)c2)c(=O)c2ccccc12 (stereo not drawn)	–	–	–	?	–
COc1ccc(CCNC(=O)C2c3ccccc3C(=O)N2CCC(C)C)cc1OC (stereo not drawn)	–	8.3µM	–	–	–
COc1cc(SC)ccc1C(=O)N(Cc1ccccc1)c1ccccn1	–	–	–	–	–
CC1CC(C)CN(C(=O)c2ccc(N3CC4CC(C3)c3cccc(=O)n3C4)c([N+](=O)[O-])c2)C1 (stereo not drawn)	–	?	–	–	–
SMILES	Cycloheximide cs	Pf growth 96h	Shiga inhibitor	Pf growth 48h	NS1 inh
Brc1ccc2nc(CSc3ncn[nH]3)cn2c1	16.4	–	84.2	–	–
CCc1ccc(C(=O)N/N=C/c2ccncc2)s1	23	–	–	?	–
Cc1cccn2c(=O)c(/C=C(\C#N)C(=O)NC3CCS(=O)(=O)C3)c(Oc3ccccc3Cl)nc12 (stereo not drawn)	–	?	–	4.65µM	–
COC(=O)c1cc(NC(=O)c2ccc(OC)cc2)c(=O)oc1C	–	–	–	–	·
CNC(=S)NNC(=O)c1sccc1C	17.5	?	–	–	–
COc1ccc(C2=NN(C(=O)COC(=O)c3ccc(NC(=O)CC#N)cc3)C(c3ccco3)C2)cc1 (stereo not drawn)	·	?	·	12µM	·
O=C(C1CCN(S(=O)(=O)c2cccc3nsnc23)CC1)N1CCN(c2ccccc2F)CC1	–	2.62µM	–	–	–
COC(=O)C1=CN(Cc2ccccc2)C=C(C(=O)OC)C1c1ccc(O)c(OC)c1	–	–	·	13.1µM	–
O=C(NCc1ccccc1Cl)c1cccc(OC2CCN(C(=O)C3CC3)CC2)c1	–	8.3µM	–	–	–
COCCNC(=O)C1Cc2c(ccc3ccccc23)O1 (stereo not drawn)	14.6	–	–	–	–
O=C(Nc1ccccc1Oc1ccccc1)c1cccs1	–	–	–	·	–
O=C(Nc1cc2c(oc1=O)CCCC2=O)c1cccc(Cl)c1	–	–	61	–	–
CC(C)(C)OC(=O)N[C@@H](CCCCNC(=O)OCc1ccccc1)c1nnc([C@H](CCCCNC(=O)OCc2ccccc2)NC(=O)OC(C)(C)C)o1	–	2.6µM	–	?	–
Cc1cccc(C)c1NC(=O)CN(C)C(=O)c1ccc(COc2ccccc2)cc1	20	–	–	–	–
O=C(CN1CCN(S(=O)(=O)c2ccccc2)CC1)N1CCc2ccccc21	·	12µM	·	?	·
COc1ccnc(Oc2ccc(F)cc2)c1-c1ncn[nH]1	–	–	–	–	·
Cc1ccc(-c2nnn(CC(=O)N(CC3CCCO3)C(C(=O)NC3CCCC3)c3ccc(F)cc3)n2)o1 (stereo not drawn)	–	·	–	11.7µM	–
CCC(C)(C)n1nnnc1C(c1ccc(OC)c(OC)c1)N1CCN(c2ccc(F)cc2)CC1 (stereo not drawn)	–	·	–	13µM	–
CCOc1ccc2[nH]c(C)c(CN3CCCCCC3)c(=O)c2c1	–	?	–	–	–
Cc1cc(C(=O)NNC2CC(=O)N(c3ccc4ccccc4c3)C2=O)c(C)o1 (stereo not drawn)	–	–	–	–	–
COc1cc(/C=C/C(=O)OCC(=O)NC2CCS(=O)(=O)C2)ccc1OC(F)F (stereo not drawn)	·	–	·	?	·
CCCOC1CCCN(C(=O)c2cc(COc3c(F)cccc3F)on2)C1 (stereo not drawn)	46.8	–	92.8	–	–
COc1ccc(C)cc1NC(=S)NC12CN3CN(CN(C3)C1)C2	–	–	–	–	–
C[n+]1cc(-c2ccccc2)n2c1CCCCC2	–	1.7µM	–	?	–
Cc1nn(C)cc1/C=N/NC(=O)CSc1ccccn1	–	–	–	–	–
SMILES	Cycloheximide cs	Pf growth 96h	Shiga inhibitor	Pf growth 48h	NS1 inh
Cc1ccc(N=C2NC(=O)/C(=C/c3cccn3C)S2)c(C)c1	–	11.7µM	–	?	–
COC(=O)c1sc(NC(=O)c2oc3ccccc3c2C)nc1C	28	·	38	–	–[9.22 µM]
O=C(NC1CC1)C1=C[C@H](c2csc3ccccc23)C[C@H](OCCCCO)O1	–	–	–	?	–
CCn1cc(S(=O)(=O)Nc2ccc(C)c(Cl)c2)cn1	–	–	–	–	–
CC(OC(=O)c1ccc2ncsc2c1)C(=O)N1CCCC1 (stereo not drawn)	–	–	–	–	·
COc1ccc(/C=C(\C#N)C(=O)NC2CCS(=O)(=O)C2)cc1OC (stereo not drawn)	–	–	–	–	–
Cc1ccc(NC(=O)CS(=O)CC(=O)N(CC(=O)NC(C)(C)C)c2cccc(C)c2C)cc1 (stereo not drawn)	–	–	–	–	–
N#Cc1c(N)nc2c(c1-c1ccncc1)CCCCC2	–	7.38µM	–	?	–
C=CCn1c(SCC(=O)c2ccc(CNC(C)=O)o2)nc2ccccc2c1=O	–	15µM	–	·	–
CCOc1cc(Br)cc(/C=C2\SC(=Nc3ccccc3)NC2=O)c1O	–	?	–	?	–
COc1cc(C)ccc1OCc1cc(C(=O)N2CCCCCCC2)no1	51	?	92	?	–
